Source: article PMC5700166

Target: T1, GST-Nv-NF-kB (Ser allele) (Nematostella vectensis, UniProt A7UNT2 2-411)
T1 sequence: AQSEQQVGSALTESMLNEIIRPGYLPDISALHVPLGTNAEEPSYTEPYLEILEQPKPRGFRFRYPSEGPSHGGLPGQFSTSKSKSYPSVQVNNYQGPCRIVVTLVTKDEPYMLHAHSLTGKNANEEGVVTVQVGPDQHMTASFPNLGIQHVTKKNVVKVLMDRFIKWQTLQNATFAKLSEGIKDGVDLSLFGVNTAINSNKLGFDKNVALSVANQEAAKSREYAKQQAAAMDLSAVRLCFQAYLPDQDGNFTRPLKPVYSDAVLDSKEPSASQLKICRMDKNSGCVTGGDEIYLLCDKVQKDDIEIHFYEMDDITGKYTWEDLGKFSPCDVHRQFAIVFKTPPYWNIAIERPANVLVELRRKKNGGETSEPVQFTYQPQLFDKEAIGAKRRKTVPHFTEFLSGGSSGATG
Assay: protein-binding microarray (PBM); PBM: ~300 nM protein, 6 mM HEPES pH 7.8, 80 mM KCl, 0.5 mM EDTA, 0.5 mM EGTA, 6% glycerol, 35 ng/ul poly-dIdC, 1% milk, 1 h, room temperature; Ap Aiptasia and Nv Nematostella (sea anemones) / Co Capsaspora / Aq Amphimedon (sponge) / Dm Drosophila / Hu human; RHD is the Rel homology domain; high values mean tight binding
Conditions: dsDNA, one strand shown

Row | Sequence | binding signal
1 | CCGATTAACATCAGGGAGATTTGTGATGTTAATCGGGTCTTGATTCGCTTGACGCTGCTG | 3.43 z-score
2 | CCGATTAACATCAGAATTACCCATGATGTTAATCGGGTCTTGATTCGCTTGACGCTGCTG | 3.26 z-score
3 | CCGATTAACATCACATTGTCCCCTGATGTTAATCGGGTCTTGATTCGCTTGACGCTGCTG | 5.06 z-score
4 | CCGATTAACATCAGGCTTTTCCCTGATGTTAATCGGGTCTTGATTCGCTTGACGCTGCTG | 4.44 z-score
5 | CCGATTAACATCAAAAATCCCATTGATGTTAATCGGGTCTTGATTCGCTTGACGCTGCTG | 1.88 z-score
6 | CCGATTAACATCAAAAAAAGTCCTGATGTTAATCGGGTCTTGATTCGCTTGACGCTGCTG | 1.42 z-score
7 | CCGATTAACATCAGAAATCTCCCTGATGTTAATCGGGTCTTGATTCGCTTGACGCTGCTG | 4.16 z-score
8 | CCGATTAACATCAGGAACGTCCCTGATGTTAATCGGGTCTTGATTCGCTTGACGCTGCTG | 2.75 z-score
9 | CCGATTAACATCAGGGGTTCACCTGATGTTAATCGGGTCTTGATTCGCTTGACGCTGCTG | 3.04 z-score
10 | CCGATTAACATCAGGGAAAAAACTGATGTTAATCGGGTCTTGATTCGCTTGACGCTGCTG | 6.38 z-score
11 | CCGATTAACATCAGGGGATCCACTGATGTTAATCGGGTCTTGATTCGCTTGACGCTGCTG | 5.91 z-score
12 | CCGATTAACATCAGGGGTAAAACTGATGTTAATCGGGTCTTGATTCGCTTGACGCTGCTG | 3.62 z-score
13 | CCGATTAACATCAAACCCCCCCGTGATGTTAATCGGGTCTTGATTCGCTTGACGCTGCTG | 4.7 z-score
14 | CCGATTAACATCACCTTGGGAAATGATGTTAATCGGGTCTTGATTCGCTTGACGCTGCTG | 2.17 z-score
15 | CCGATTAACATCAGAATTGCCCCTGATGTTAATCGGGTCTTGATTCGCTTGACGCTGCTG | 2.89 z-score
16 | CCGATTAACATCAAGAAATTACCTGATGTTAATCGGGTCTTGATTCGCTTGACGCTGCTG | 5.68 z-score
17 | CCGATTAACATCAAGGGGGTCCCTGATGTTAATCGGGTCTTGATTCGCTTGACGCTGCTG | 3.02 z-score
18 | CCGATTAACATCAGGGGCAACCCTGATGTTAATCGGGTCTTGATTCGCTTGACGCTGCTG | 1.9 z-score
19 | CCGATTAACATCAAATTGCCCCCTGATGTTAATCGGGTCTTGATTCGCTTGACGCTGCTG | 4.54 z-score
20 | CCGATTAACATCAGACTTCCCCATGATGTTAATCGGGTCTTGATTCGCTTGACGCTGCTG | 6.11 z-score

Row | Sequence | binding signal
21 | CCGATTAACATCAGGGGAGGAAATGATGTTAATCGGGTCTTGATTCGCTTGACGCTGCTG | 4.9 z-score
22 | CCGATTAACATCACGGTACGGGGTGATGTTAATCGGGTCTTGATTCGCTTGACGCTGCTG | 1.3 z-score
23 | CCGATTAACATCAAGGGGTCCCCTGATGTTAATCGGGTCTTGATTCGCTTGACGCTGCTG | 2.59 z-score
24 | CCGATTAACATCAGGGGGTTACATGATGTTAATCGGGTCTTGATTCGCTTGACGCTGCTG | 4.94 z-score
25 | CCGATTAACATCAGGGAAATATATGATGTTAATCGGGTCTTGATTCGCTTGACGCTGCTG | 5.62 z-score
26 | CCGATTAACATCATTAGGGTATTTGATGTTAATCGGGTCTTGATTCGCTTGACGCTGCTG | 4.26 z-score
27 | CCGATTAACATCAGGAATCCCTATGATGTTAATCGGGTCTTGATTCGCTTGACGCTGCTG | 1.72 z-score
28 | CCGATTAACATCAAAAATTTTCCTGATGTTAATCGGGTCTTGATTCGCTTGACGCTGCTG | 1.32 z-score
29 | CCGATTAACATCACCCCAGCCCCTGATGTTAATCGGGTCTTGATTCGCTTGACGCTGCTG | 1.91 z-score
30 | CCGATTAACATCACATATTTCCCTGATGTTAATCGGGTCTTGATTCGCTTGACGCTGCTG | 5.42 z-score
31 | CCGATTAACATCAAAAAAATACCTGATGTTAATCGGGTCTTGATTCGCTTGACGCTGCTG | 4.89 z-score
32 | CCGATTAACATCATGATGGGAAATGATGTTAATCGGGTCTTGATTCGCTTGACGCTGCTG | 1.98 z-score
33 | CCGATTAACATCAGGGGATGGGATGATGTTAATCGGGTCTTGATTCGCTTGACGCTGCTG | 4.39 z-score
34 | CCGATTAACATCAGGGAATATAATGATGTTAATCGGGTCTTGATTCGCTTGACGCTGCTG | 3.88 z-score
35 | CCGATTAACATCACTGTTTTCCCTGATGTTAATCGGGTCTTGATTCGCTTGACGCTGCTG | 6.12 z-score
36 | CCGATTAACATCAGGGGAGAAAATGATGTTAATCGGGTCTTGATTCGCTTGACGCTGCTG | 5.87 z-score
37 | CCGATTAACATCACCCGCTTTATTGATGTTAATCGGGTCTTGATTCGCTTGACGCTGCTG | 1.21 z-score
38 | CCGATTAACATCACCCAGGGAAATGATGTTAATCGGGTCTTGATTCGCTTGACGCTGCTG | 1.97 z-score
39 | CCGATTAACATCATAAAATCCCATGATGTTAATCGGGTCTTGATTCGCTTGACGCTGCTG | 2.31 z-score

Target: GST-Hu-p50 (Homo sapiens, UniProt P19838 7-356)
Assay: as above
Conditions: dsDNA, one strand shown

Sequence of GST-Hu-p50 (P19838 7-356): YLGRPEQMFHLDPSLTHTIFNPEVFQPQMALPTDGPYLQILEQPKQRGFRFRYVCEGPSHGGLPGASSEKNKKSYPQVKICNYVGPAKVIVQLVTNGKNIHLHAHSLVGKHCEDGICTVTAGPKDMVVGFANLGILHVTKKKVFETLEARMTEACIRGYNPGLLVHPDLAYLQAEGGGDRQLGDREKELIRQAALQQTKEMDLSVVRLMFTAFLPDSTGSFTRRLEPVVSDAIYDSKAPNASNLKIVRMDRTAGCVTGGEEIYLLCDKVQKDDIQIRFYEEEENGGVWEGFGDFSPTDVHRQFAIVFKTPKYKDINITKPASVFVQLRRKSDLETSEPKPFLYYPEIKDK

Row | Sequence | binding signal
40 | CCGATTAACATCAGGGAGATTTGTGATGTTAATCGGGTCTTGATTCGCTTGACGCTGCTG | 3.58 z-score
41 | CCGATTAACATCAGAATTACCCATGATGTTAATCGGGTCTTGATTCGCTTGACGCTGCTG | 2.83 z-score
42 | CCGATTAACATCACATTGTCCCCTGATGTTAATCGGGTCTTGATTCGCTTGACGCTGCTG | 3.52 z-score
43 | CCGATTAACATCAGGCTTTTCCCTGATGTTAATCGGGTCTTGATTCGCTTGACGCTGCTG | 3.4 z-score
44 | CCGATTAACATCAAAAATCCCATTGATGTTAATCGGGTCTTGATTCGCTTGACGCTGCTG | 3.48 z-score
45 | CCGATTAACATCAAAAAAAGTCCTGATGTTAATCGGGTCTTGATTCGCTTGACGCTGCTG | 2.19 z-score
46 | CCGATTAACATCAGAAATCTCCCTGATGTTAATCGGGTCTTGATTCGCTTGACGCTGCTG | 4.42 z-score
47 | CCGATTAACATCAGGAACGTCCCTGATGTTAATCGGGTCTTGATTCGCTTGACGCTGCTG | 2.12 z-score
48 | CCGATTAACATCAGGGGTTCACCTGATGTTAATCGGGTCTTGATTCGCTTGACGCTGCTG | 3.78 z-score
49 | CCGATTAACATCAGGGAAAAAACTGATGTTAATCGGGTCTTGATTCGCTTGACGCTGCTG | 4.02 z-score
50 | CCGATTAACATCAGGGGATCCACTGATGTTAATCGGGTCTTGATTCGCTTGACGCTGCTG | 4.97 z-score
51 | CCGATTAACATCAGGGGTAAAACTGATGTTAATCGGGTCTTGATTCGCTTGACGCTGCTG | 3.28 z-score
52 | CCGATTAACATCAAACCCCCCCGTGATGTTAATCGGGTCTTGATTCGCTTGACGCTGCTG | 5.27 z-score
53 | CCGATTAACATCACCTTGGGAAATGATGTTAATCGGGTCTTGATTCGCTTGACGCTGCTG | 2.17 z-score
54 | CCGATTAACATCAGAATTGCCCCTGATGTTAATCGGGTCTTGATTCGCTTGACGCTGCTG | 4.35 z-score
55 | CCGATTAACATCAAGAAATTACCTGATGTTAATCGGGTCTTGATTCGCTTGACGCTGCTG | 3.38 z-score
56 | CCGATTAACATCAAGGGGGTCCCTGATGTTAATCGGGTCTTGATTCGCTTGACGCTGCTG | 3.68 z-score
57 | CCGATTAACATCAGGGGCAACCCTGATGTTAATCGGGTCTTGATTCGCTTGACGCTGCTG | 3.13 z-score
58 | CCGATTAACATCAAATTGCCCCCTGATGTTAATCGGGTCTTGATTCGCTTGACGCTGCTG | 4.59 z-score
59 | CCGATTAACATCAGACTTCCCCATGATGTTAATCGGGTCTTGATTCGCTTGACGCTGCTG | 4.73 z-score

Row | Sequence | binding signal
60 | CCGATTAACATCAGGGGAGGAAATGATGTTAATCGGGTCTTGATTCGCTTGACGCTGCTG | 3.1 z-score
61 | CCGATTAACATCACGGTACGGGGTGATGTTAATCGGGTCTTGATTCGCTTGACGCTGCTG | 1.71 z-score
62 | CCGATTAACATCAAGGGGTCCCCTGATGTTAATCGGGTCTTGATTCGCTTGACGCTGCTG | 3.06 z-score
63 | CCGATTAACATCAGGGGGTTACATGATGTTAATCGGGTCTTGATTCGCTTGACGCTGCTG | 5.16 z-score
64 | CCGATTAACATCAGGGAAATATATGATGTTAATCGGGTCTTGATTCGCTTGACGCTGCTG | 4.03 z-score
65 | CCGATTAACATCATTAGGGTATTTGATGTTAATCGGGTCTTGATTCGCTTGACGCTGCTG | 4.5 z-score
66 | CCGATTAACATCAGGAATCCCTATGATGTTAATCGGGTCTTGATTCGCTTGACGCTGCTG | 1.89 z-score
67 | CCGATTAACATCAAAAATTTTCCTGATGTTAATCGGGTCTTGATTCGCTTGACGCTGCTG | 2.23 z-score
68 | CCGATTAACATCACCCCAGCCCCTGATGTTAATCGGGTCTTGATTCGCTTGACGCTGCTG | 2.68 z-score
69 | CCGATTAACATCACATATTTCCCTGATGTTAATCGGGTCTTGATTCGCTTGACGCTGCTG | 3.71 z-score
70 | CCGATTAACATCAAAAAAATACCTGATGTTAATCGGGTCTTGATTCGCTTGACGCTGCTG | 3.43 z-score
71 | CCGATTAACATCATGATGGGAAATGATGTTAATCGGGTCTTGATTCGCTTGACGCTGCTG | 2.02 z-score
72 | CCGATTAACATCAGGGGATGGGATGATGTTAATCGGGTCTTGATTCGCTTGACGCTGCTG | 2.85 z-score
73 | CCGATTAACATCAGGGAATATAATGATGTTAATCGGGTCTTGATTCGCTTGACGCTGCTG | 2.29 z-score
74 | CCGATTAACATCACTGTTTTCCCTGATGTTAATCGGGTCTTGATTCGCTTGACGCTGCTG | 3.14 z-score
75 | CCGATTAACATCAGGGGAGAAAATGATGTTAATCGGGTCTTGATTCGCTTGACGCTGCTG | 4.88 z-score
76 | CCGATTAACATCACCCGCTTTATTGATGTTAATCGGGTCTTGATTCGCTTGACGCTGCTG | 1.46 z-score
77 | CCGATTAACATCACCCAGGGAAATGATGTTAATCGGGTCTTGATTCGCTTGACGCTGCTG | 2.01 z-score
78 | CCGATTAACATCATAAAATCCCATGATGTTAATCGGGTCTTGATTCGCTTGACGCTGCTG | 3.45 z-score
